# Measurements published in PubChem BioAssay.
# This is one part of the list. Activity calls are given as the source filed them.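 How the source made its calls, unless noted: active means mean inhibition above about 50% in the one-dose retest (limit read from the data); inactive means the rest.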
# How the values were obtained:
# [1] = cytotoxicity in PPC-1 cells, confirmation, cytotoxicity control for TRAIL apoptosis potentiator project, cell-based, ATP content luminescence (AID 1447;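 active means reconfirmed compounds whose average cytotoxicity reaches 50% or more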;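 further: 0% = DMSO-treated cells and 100% = wells holding medium but no cells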); conditions: PPC-1 viability, ATPlite luminescence, overnight; at 5 µM; stronger effect = higher value
# [2] = molecular target: Sentrin-specific protease 8 (Homo sapiens) (UniProt Q96LD8); assay: SENP8 protease inhibitors, retest, confirmation, biochemical, luminescence, single concentration (AID 488912;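 active means mean inhibition across replicates above about 50%, limit read from the data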); conditions: Recombinant SENP8, Z-RLRGG-aminoluciferin luminescence, 60 min; at 12.5 µM; stronger effect = higher value
# [3] = molecular target: Sentrin-specific protease 6 (Homo sapiens) (UniProt Q9GZR1); assay: SENP6 protease inhibitors, confirmation, biochemical, luminescence, single concentration (AID 488915); conditions: recombinant SENP6, Z-RLRGG-aminoluciferin luminescence; at 12.5 µM; stronger effect = higher value
# [4] = molecular target: Sentrin-specific protease 7 (Homo sapiens) (UniProt Q9BQF6); assay: SENP7 protease inhibitors, retest, confirmation, biochemical, luminescence, single concentration (AID 488917); conditions: recombinant SENP7, Z-RLRGG-aminoluciferin luminescence, 40 min; at 12.5 µM; stronger effect = higher value
# [5] = molecular target: Caspase-3 (Homo sapiens) (UniProt P42574); assay: caspase-3 protease inhibitors, confirmation, selectivity assay for SENP inhibitor project, biochemical, single concentration (AID 488918;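 active means mean inhibition above about 50%, limit read from the data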;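 further: plate controls were enzyme with DMSO for no effect and wells without caspase-3 for full effect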); conditions: purified caspase-3, Z-DEVD-aminoluciferin luminescence, 60 min; at 12.5 µM; stronger effect = higher value
# [6] = luciferase luminescence interference by compounds, confirmation, artefact control for SENP inhibitor project, biochemical, single concentration, SENP8 reaction pre-completed (AID 488919;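 active means mean inhibition above about 50% when retested at one dose, limit read from the data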;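 further: plate controls were DMSO wells with completed reaction for no effect and substrate without enzyme for full effect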); conditions: Pre-incubated SENP8/Z-RLRGG-aminoluciferin, at 12.5 µM, stronger effect = higher value
# [7] = activators of apoptotic CHOP UPR arm, confirmation, cell-based, CHO-CHOP luciferase reporter, single concentration (AID 463112; in the data active means activation above about 33%;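 further: 0% = DMSO wells and 100% = tunicamycin 10 µg/mL wells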); conditions: CHO-CHOP cells, CHOP-luciferase reporter luminescence; at 10 µM; stronger effect = higher value; percent of tunicamycin response, DMSO as zero
# [8] = molecular target: Protein Mdm4 (Homo sapiens) + E3 ubiquitin-protein ligase Mdm2 (Homo sapiens) (UniProt O15151+Q00987); assay: retested Mdm2-MdmX interaction blockers, confirmation, cell-based, luminescence, single concentration, set 2 (AID 504601;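 active means mean inhibition of the luminescence signal across two replicates at or above 26 percent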); conditions: SaOS-2 split-luciferase Mdm2/MdmX complementation, at 8 µM, stronger effect = higher value
# [9] = HIF-2a reporter inhibitor retest, confirmation, luminescence, 786-0 RCC cells (AID 651580;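 active means mean inhibition across four replicates of at least 40 percent at the single tested concentration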); conditions: HIF-2a luciferase reporter luminescence, overnight, at 18.8 µM, stronger effect = higher value
# [10] = HIF-1a luciferase reporter signal reduction – MiaPaCa-2 cells, single concentration, counter-screen for HIF-2a inhibitor project, confirmation (AID 651589;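 active means mean inhibition of the reporter signal across four replicates at the single tested dose of 50% or more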); conditions: MiaPaCa-2 HIF-1a luciferase reporter, desferoxamine, overnight; at 18.8 µM; stronger effect = higher value
# [11] = fluorescence interference of Apaf-1 inhibitor hits, dose response, artefact control for Apaf-1 inhibitor project (AID 588538; call rule not given here); conditions: fluorescence interference counterscreen, Apaf-1 assay format
# [12] = Peg3 promoter reporter inhibitors, retest, confirmation, cell-based, HeLa, luciferase reporter, single concentration (AID 602417;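 active means at 20 µM dose, 40% or more inhibition averaged across four replicates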); conditions: HeLa PEG-Prom luciferase reporter, luminescence, overnight; at 20 µM; stronger effect = higher value
# [13] = molecular target: PEG-3 (UniProt Q6IN02); assay: Peg3 promoter luciferase inhibitors, potency, dose response, cell-based, HeLa, CREF/GAPDH counter-screen panel (AID 624167); conditions: HeLa PEG-Prom luciferase reporter, overnight, CREF/GAPDH counter-screens; run 1, dose range 1, at 100 µM (top of the series)
# [14] = molecular target: PEG-3 (UniProt Q6IN02); assay: as above; conditions: HeLa PEG-Prom luciferase reporter, overnight, CREF/GAPDH counter-screens; run 2, dose range 1, at 100 µM (top of the series)
# [15] = inhibitors of PAF-induced NF-kB signaling, retest, confirmation, cell-based, GFP fluorescence, single concentration (AID 602472; in the data active means inhibition above about 40%;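 further: stimulus PAF is a Pseudomonas aeruginosa filtrate and not platelet activating factor; plate controls were DMSO wells with stimulus for no effect and unstimulated DMSO wells for full effect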); conditions: KKLEB CF airway cells, overnight, at 5 µM, stronger effect = higher value
# [16] = inhibition of Brca1/Bard1 split-luciferase complementation, confirmation, counter-screen for Mdm2/MdmX interaction inhibitor project, luminescence, single concentration (AID 504668; call rule not given here); conditions: Brca1/Bard1 bimolecular luciferase complementation counterscreen, at 8 µM, stronger effect = higher value
# [17] = molecular target: Tumor necrosis factor receptor superfamily member 10B (Homo sapiens) (UniProt O14763); assay: caspase-8 TRAIL sensitization, hit retest, confirmation, cell-based, NB7+caspase-8, with/without TRAIL, luminescence panel (AID 651596; in the data active means activity above about 50%); conditions: NB7 neuroblastoma + caspase-8, TRAIL sensitization, luminescence viability, with TRAIL, mean of runs, at 10 µM, stronger effect = higher value
# [18] = as above; conditions: NB7 neuroblastoma + caspase-8, without TRAIL, luminescence viability, without TRAIL, mean of runs, at 10 µM
# PEG-3, sequence (Q6IN02 whole entry, looked up): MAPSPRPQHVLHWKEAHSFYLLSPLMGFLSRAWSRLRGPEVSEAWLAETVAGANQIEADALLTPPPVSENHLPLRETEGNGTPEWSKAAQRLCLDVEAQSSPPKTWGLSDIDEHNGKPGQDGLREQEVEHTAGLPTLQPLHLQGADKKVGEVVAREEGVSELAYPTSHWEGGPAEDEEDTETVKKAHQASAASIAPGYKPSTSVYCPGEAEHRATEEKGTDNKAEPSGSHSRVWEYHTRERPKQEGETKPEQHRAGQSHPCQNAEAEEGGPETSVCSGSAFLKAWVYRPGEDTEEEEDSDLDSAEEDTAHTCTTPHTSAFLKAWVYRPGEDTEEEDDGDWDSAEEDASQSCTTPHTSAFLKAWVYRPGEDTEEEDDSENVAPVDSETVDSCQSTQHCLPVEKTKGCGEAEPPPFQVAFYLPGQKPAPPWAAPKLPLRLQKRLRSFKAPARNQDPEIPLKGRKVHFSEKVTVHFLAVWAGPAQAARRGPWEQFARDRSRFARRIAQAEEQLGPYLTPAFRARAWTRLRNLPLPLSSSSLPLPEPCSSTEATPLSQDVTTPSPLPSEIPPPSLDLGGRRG
# Sentrin-specific protease 7 (Homo sapiens), sequence (Q9BQF6 706-1050 limits assumed): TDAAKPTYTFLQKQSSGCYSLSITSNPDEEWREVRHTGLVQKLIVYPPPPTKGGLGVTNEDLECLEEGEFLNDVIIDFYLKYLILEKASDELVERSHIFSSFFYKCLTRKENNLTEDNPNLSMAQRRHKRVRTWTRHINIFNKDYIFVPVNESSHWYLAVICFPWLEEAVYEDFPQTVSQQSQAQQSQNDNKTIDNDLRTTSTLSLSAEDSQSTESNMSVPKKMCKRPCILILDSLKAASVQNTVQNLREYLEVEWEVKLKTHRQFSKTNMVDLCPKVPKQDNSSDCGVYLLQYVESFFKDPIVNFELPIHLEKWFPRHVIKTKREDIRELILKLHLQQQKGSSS
# Caspase-3 (Homo sapiens), sequence (P42574 28-227 limits assumed): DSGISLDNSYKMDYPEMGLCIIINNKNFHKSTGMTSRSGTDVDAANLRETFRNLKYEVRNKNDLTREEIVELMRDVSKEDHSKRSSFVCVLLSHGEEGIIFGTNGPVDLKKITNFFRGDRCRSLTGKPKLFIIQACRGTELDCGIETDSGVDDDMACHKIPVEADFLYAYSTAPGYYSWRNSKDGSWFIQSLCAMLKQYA
# Protein Mdm4 (Homo sapiens) + E3 ubiquitin-protein ligase Mdm2 (Homo sapiens), sequence (O15151 whole entry, looked up): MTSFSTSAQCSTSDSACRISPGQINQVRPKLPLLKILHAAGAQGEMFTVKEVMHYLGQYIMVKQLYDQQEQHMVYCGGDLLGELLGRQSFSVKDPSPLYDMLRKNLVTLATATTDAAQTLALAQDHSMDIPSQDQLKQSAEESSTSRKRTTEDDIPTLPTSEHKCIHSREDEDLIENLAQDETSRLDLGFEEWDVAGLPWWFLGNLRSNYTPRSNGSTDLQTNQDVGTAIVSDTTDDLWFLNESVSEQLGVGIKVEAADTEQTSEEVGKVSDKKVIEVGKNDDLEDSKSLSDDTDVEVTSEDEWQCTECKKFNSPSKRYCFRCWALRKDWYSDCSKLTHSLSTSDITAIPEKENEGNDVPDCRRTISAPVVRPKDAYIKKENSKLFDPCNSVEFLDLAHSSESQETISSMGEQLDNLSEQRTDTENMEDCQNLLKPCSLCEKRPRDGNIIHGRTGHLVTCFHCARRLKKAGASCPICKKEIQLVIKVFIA
# Protein Mdm4 (Homo sapiens) + E3 ubiquitin-protein ligase Mdm2 (Homo sapiens), sequence (Q00987 whole entry, looked up): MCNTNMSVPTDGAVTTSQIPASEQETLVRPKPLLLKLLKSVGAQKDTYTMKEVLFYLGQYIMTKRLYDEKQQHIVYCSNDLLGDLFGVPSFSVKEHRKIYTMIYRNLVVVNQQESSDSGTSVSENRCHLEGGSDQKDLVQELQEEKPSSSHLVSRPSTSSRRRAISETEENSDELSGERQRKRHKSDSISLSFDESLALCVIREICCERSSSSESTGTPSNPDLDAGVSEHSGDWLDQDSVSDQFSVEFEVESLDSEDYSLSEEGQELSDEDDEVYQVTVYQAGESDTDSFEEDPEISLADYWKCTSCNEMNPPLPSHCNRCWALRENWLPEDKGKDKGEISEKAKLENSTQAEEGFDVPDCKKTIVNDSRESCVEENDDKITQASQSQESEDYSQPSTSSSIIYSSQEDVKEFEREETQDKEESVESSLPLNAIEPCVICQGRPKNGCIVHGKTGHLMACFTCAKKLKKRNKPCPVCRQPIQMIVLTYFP
# Sentrin-specific protease 8 (Homo sapiens), sequence (Q96LD8 whole entry, looked up): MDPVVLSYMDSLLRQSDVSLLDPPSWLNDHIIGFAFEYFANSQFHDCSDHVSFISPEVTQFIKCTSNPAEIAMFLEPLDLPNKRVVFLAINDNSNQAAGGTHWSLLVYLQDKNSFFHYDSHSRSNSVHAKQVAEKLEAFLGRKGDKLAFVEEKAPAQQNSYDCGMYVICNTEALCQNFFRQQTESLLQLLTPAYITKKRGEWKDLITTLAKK
# Sentrin-specific protease 6 (Homo sapiens), sequence (Q9GZR1 628-1112 limits assumed): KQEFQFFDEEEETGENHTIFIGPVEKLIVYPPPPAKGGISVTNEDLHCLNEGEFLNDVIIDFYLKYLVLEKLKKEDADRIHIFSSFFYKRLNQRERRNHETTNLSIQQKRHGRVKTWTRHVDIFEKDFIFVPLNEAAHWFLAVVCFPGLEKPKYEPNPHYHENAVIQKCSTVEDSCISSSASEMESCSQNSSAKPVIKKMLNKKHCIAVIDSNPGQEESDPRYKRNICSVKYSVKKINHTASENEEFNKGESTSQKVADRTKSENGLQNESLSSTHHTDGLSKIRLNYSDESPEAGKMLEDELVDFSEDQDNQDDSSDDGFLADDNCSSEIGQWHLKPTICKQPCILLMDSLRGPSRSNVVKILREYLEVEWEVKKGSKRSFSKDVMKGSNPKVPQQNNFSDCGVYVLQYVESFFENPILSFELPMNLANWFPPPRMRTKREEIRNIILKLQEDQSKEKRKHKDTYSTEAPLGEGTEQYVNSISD
# Tumor necrosis factor receptor superfamily member 10B (Homo sapiens), sequence (O14763 whole entry, looked up): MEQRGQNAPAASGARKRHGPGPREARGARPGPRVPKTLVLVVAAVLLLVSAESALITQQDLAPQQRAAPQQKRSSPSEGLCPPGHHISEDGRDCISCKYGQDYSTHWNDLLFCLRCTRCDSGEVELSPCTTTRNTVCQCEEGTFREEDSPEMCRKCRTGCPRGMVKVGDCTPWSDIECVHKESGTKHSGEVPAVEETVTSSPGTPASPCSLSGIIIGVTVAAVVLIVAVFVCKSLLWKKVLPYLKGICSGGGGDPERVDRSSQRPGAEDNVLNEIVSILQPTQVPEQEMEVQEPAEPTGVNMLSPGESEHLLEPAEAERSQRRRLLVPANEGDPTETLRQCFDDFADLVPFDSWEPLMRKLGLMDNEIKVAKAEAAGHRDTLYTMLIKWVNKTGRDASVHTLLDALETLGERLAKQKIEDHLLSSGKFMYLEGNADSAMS
compound,measurement,setting,value
COc1cccc(-c2nc3ccc(N4CCN(C)CC4)cc3[nH]2)c1,cytotoxicity,[1],82.3% (active)
same,inhibition,[2],74.8% (active)
same,inhibition,[3],67.2% (active)
same,inhibition,[4],88.2% (active)
same,inhibition,[5],87% (active)
same,inhibition,[6],25.4% (inactive)
CCc1nc2ccccc2c(=O)n1-c1cccc(OC)c1,cytotoxicity,[1],-11.4% (inactive)
O=C1NC(=O)N(CCc2ccc(F)cc2)C(=O)/C1=C/C=C/c1ccccc1,activation,[7],90.1% (active)
C/C(=N/O)c1ccc2ccc3ccccc3c2c1,inhibition,[2],64.6% (active)
same,inhibition,[3],61.5% (active)
same,inhibition,[4],79.5% (active)
same,inhibition,[5],19.2% (inactive)
same,inhibition,[6],30.7% (inactive)
Cc1cc2ccccn2c1C(C[N+](=O)[O-])c1c(F)cccc1Cl (configuration not stated),inhibition,[8],33% (active)
CCCCCCCCCCCCn1ccc(=N)cc1,inhibition,[8],103% (active)
same,inhibition,[9],64% (active)
same,inhibition,[10],106% (active)
CCCCCn1c(=O)c(C(=O)Nc2c(C)n(C)n(-c3ccccc3)c2=O)c(O)c2ccccc21,IC50,[11],> 100 µM (inactive)
CC(Cc1ccccc1)NCCC(c1ccccc1)c1ccccc1 (configuration not stated),inhibition,[12],87.6% (active)
same,inhibition,[13],98%
same,inhibition,[14],98.9%
CC(=CCOc1ccc2ccc(=O)oc2c1)C1=CC(=O)C(C)(C)O1,inhibition,[15],-46% (inactive)
same,inhibition,[9],44.2% (active)
same,inhibition,[10],90.3% (active)
Cc1c(C(=O)N2CCC3(CC2)OCCO3)sc2ncnc(N3CCN(c4ccccn4)CC3)c12,inhibition,[13],97.5%
same,inhibition,[14],102%
COc1ccc(CNCCc2c(C)[nH]c3ccc(OC(F)(F)F)cc23)c(OC)c1,inhibition,[13],102%
same,inhibition,[14],101%
COc1cc2c(cc1OC)-c1c(OC)c(OC)c(OC)c3ccnc(c13)C2=O,inhibition,[16],23.6% (active)
O=C1NC(=S)N(c2ccccc2F)C(=O)/C1=C\c1cccs1,inhibition,[13],102%
same,inhibition,[14],99%
CC[n+]1c(-c2ccccc2)c2cc(N)ccc2c2ccc(N)cc21,inhibition,[13],102%
same,inhibition,[14],102%
Cc1ccc(S(=O)(=O)c2nc(-c3ccccc3Cl)oc2N(C)C2CCN(C)CC2)cc1,inhibition,[13],99.3%
same,inhibition,[14],101%
N#Cc1ccc(Cn2cc(C=O)c3ccccc32)cc1,inhibition,[13],90.2%
same,inhibition,[14],42.5%
Cc1ccc(C)c(NP(=O)(Oc2ccccc2)Oc2ccccc2)c1,inhibition,[13],88.2%
same,inhibition,[14],96.7%
O=Cc1cn(Cc2ccc([N+](=O)[O-])cc2)c2ccccc12,inhibition,[13],1.6%
same,inhibition,[14],29.8%
CC1(C)Cc2c(C#N)c(N3CCNCC3)nc(-c3ccco3)c2CS1,inhibition,[12],68.9% (active)
same,inhibition,[13],101%
same,inhibition,[14],101%
Brc1ccc(-[n+]2c(-c3ccccc3)cc(-c3ccccc3)cc2-c2ccccc2)cc1,inhibition,[16],24.1% (active)
same,activity,[17],73%
same,activity,[18],63%
